# Source: ChEMBL document CHEMBL3988442, “University of Dundee, Small-Polar-MMV Screening Library” (2021)
# About 960 (1.5%) of roughly 66,000 compounds showed an effect of 50% or more. The sample as a whole holds a higher share of strong results than the screen did.
# Tested on: Trypanosoma brucei
# Experiment: Trypanosoma brucei 72 hour study
# Assay type: functional, organism-based
# Design: scale not given: in the data most compounds retested in dose-response had high values
compound,measurement,setting,value
O=C(O)C(F)(F)F.O=C(O)C(F)(F)F.c1cncc(OCC2CN(Cc3nccs3)Cc3nccn3C2)c1 (configuration not stated),Percent Effect,"30.3 µM, […]",-9.916%
Cc1cc(C2CCCN2Cc2ccn(C)c(=O)c2)on1 (configuration not stated),Percent Effect,"30.3 µM, […]",6.831%
CC(C)Cc1noc(CN2CCOCC2C)n1 (configuration not stated),Percent Effect,"30 µM, 30.03 µM",-14.5%
COC(=O)[C@H](CCSC)NC(=O)Cn1ccc2c(Cl)cccc21,Percent Effect,"30 µM, 30.03 µM",-28.3%
Cc1ccc(C2COCCN2C(=O)c2cccc(N(C)C)c2)o1 (configuration not stated),Percent Effect,"30 µM, 30.03 µM",50.27%
Cc1cn2cc(-c3nc4c([nH]3)CCCNC4=O)nc2s1,Percent Effect,"30 µM, 30.03 µM",81.5%
CCS(=O)(=O)c1ccccc1N1CCC(NC(=O)c2ccc[nH]2)CC1,Percent Effect,"30 µM, 30.03 µM",54.24%
NC(=O)c1ccccc1NC(=O)CCN1CCN(c2ccccc2)CC1,Percent Effect,"30 µM, 30.03 µM",4.761%
CCCc1nnc(NCCc2noc(C3CCCC3)n2)o1,Percent Effect,"30 µM, 30.03 µM",-39.45%
O=C(O)C(F)(F)F.O=C(O)C(F)(F)F.c1cncc(CN2CCn3c(Cn4cncn4)cnc3C2)c1,Percent Effect,"30.3 µM, […]",-106.7%
Cc1cncc(NC(=O)c2ccc(CN3CC[C@H](O)C3)cc2)c1,Percent Effect,"30.3 µM, […]",-21.22%
COC(=O)CCc1c(C)nc2cc(O)nn2c1C,Percent Effect,"30 µM, 30.03 µM",37.13%
Cc1ccc(-c2ccccc2CC2CNCCNC2=O)c(C)c1.Cl (configuration not stated),Percent Effect,"30.3 µM, […]",25.6%
O=C(O)C1CN(c2cncc(Cc3ccccc3F)n2)C1,Percent Effect,"30.3 µM, […]",-23.43%
COc1ccccc1CCN1CCCC(CN(C)Cc2c[nH]c(C)n2)C1 (configuration not stated),Percent Effect,"30 µM, 30.03 µM",9.173%
O=C(O)C(F)(F)F.O=C(c1ccccc1)N1C[C@H]2CCC[C@@]2(COCc2ccncc2)C1,Percent Effect,"30 µM, 30.03 µM",-75.85%
CN1CCN(Cc2ccncc2)C(=O)C12CCN(Cc1ccsc1)CC2.O=C(O)C(F)(F)F.O=C(O)C(F)(F)F.O=C(O)C(F)(F)F,Percent Effect,"30.3 µM, […]",-53.7%
O=C(O)C(F)(F)F.c1cnc(NC2COC3(CCN(Cc4nccs4)CC3)C2)cn1 (configuration not stated),Percent Effect,"30.3 µM, […]",-510.2%
COc1ccc(-c2c[nH]c([C@@H]3COCCN3)n2)cc1,Percent Effect,"30 µM, 30.03 µM",-38.08%
OC1(CN2CCC(Oc3cccc(C(F)(F)F)c3)CC2)CNCCOC1 (configuration not stated),Percent Effect,"30 µM, 30.03 µM",-13.41%
Cc1cccc2c1cnn2CCCNC(=O)C1CC1,Percent Effect,"30.3 µM, […]",-16.1%
Cc1nc(-c2ccc(F)c(F)c2)cc(C2CCNCC2)n1.Cl,Percent Effect,"30.3 µM, […]",101.1%
CSc1ccc(-c2nc(CN3CCC(CN)C3)c(C)o2)cc1 (configuration not stated),Percent Effect,"30 µM, 30.03 µM",56.38%
COCCNC(=O)c1cc2c(c3ccccc3n2C)n1C(=O)N(C)C,Percent Effect,"30 µM, 30.03 µM",28.71%
Cc1ccccc1-c1cc(NC(=O)NC2CCC(O)CC2)n(CCO)n1 (configuration not stated),Percent Effect,"30.3 µM, […]",-152.8%
Cc1csc2c(N3CCNC(C(=O)N4CCCC4)C3)ncnc12 (configuration not stated),Percent Effect,"30 µM, 30.03 µM",24.45%
COCCCNC(=O)NCc1cccn1Cc1ccccc1C,Percent Effect,"30 µM, 30.03 µM",-24.61%
O=C(CCSc1ccc(F)cc1)N1CCN(c2cnccn2)CC1,Percent Effect,"30 µM, 30.03 µM",-62.17%
Cc1ccc(S(=O)(=O)Nc2ccc(C)c(C(=O)O)c2)s1,Percent Effect,"30 µM, 30.03 µM",-9.875%
Cc1ccc(C(=O)NS(C)(=O)=O)cc1S(C)(=O)=O,Percent Effect,"30 µM, 30.03 µM",7.017%
Cc1ccc(S(C)(=O)=O)cc1C(=O)NS(=O)(=O)c1cccs1,Percent Effect,"30.3 µM, […]",-1.699%
Cc1ccc(S(=O)(=O)NC(=O)c2cc(S(C)(=O)=O)ccc2C)s1,Percent Effect,"30.3 µM, […]",94.94%
Cc1ccc(S(C)(=O)=O)cc1C(=O)NS(=O)(=O)c1ccc(Cl)cc1,Percent Effect,"30.3 µM, […]",-20.93%
Cc1ccc(S(C)(=O)=O)cc1C(=O)NS(C)(=O)=O,Percent Effect,"30.3 µM, […]",76.39%
Cc1ccc(F)cc1S(=O)(=O)Nc1ccc2c(C(=O)O)c[nH]c2c1,Percent Effect,10 µM,-37.32%
Clc1ccccc1-c1cc(CNc2ncnc3c2CCNCC3)no1,Percent Effect,"30 µM, 30.03 µM",-18.38%
O=C(CCNC(=O)c1cnccn1)Nc1ncc[nH]1,Percent Effect,"30 µM, 30.03 µM",-39.01%
O=C(Nc1cccc2c1CCCC2)c1cccnc1N1CCCNCC1,Percent Effect,"30.3 µM, […]",-17.09%
same,Percent Effect,"10 mM, 10 mM as filed; unlikely as a test dose",-111.4%
CS(=O)(=O)NC[C@]12COC[C@H]1CN(C(=O)C1CCSCC1)C2,Percent Effect,"30.3 µM, […]",-61.89%
CNC(=O)c1cn[nH]c1C1CCN(Cc2ccccc2OC)C1 (configuration not stated),Percent Effect,"30.3 µM, […]",0.9318%
CC(C)c1nnc(CN2CCCC3(CC2)CN(C)C(=O)O3)o1 (configuration not stated),Percent Effect,"30 µM, 30.03 µM",-4.839%
CC(C)c1ccc(CN2CCCC3(CC2)CN(C)C(=O)O3)cc1 (configuration not stated),Percent Effect,"30.3 µM, […]",97.32%
CC(C)c1ccc(CC(=O)N2CCCC3(CN(C)C(=O)O3)C2)cc1 (configuration not stated),Percent Effect,"30.3 µM, […]",-36.52%
CN(C)C(=O)CO[C@H]1CN(Cc2nccs2)[C@@H]2COC[C@H]12.O=C(O)C(F)(F)F,Percent Effect,"30.3 µM, […]",-75.65%
Cc1cc2nc(C(C)C)cc(N(C)CC3CCCN(CCO)C3)n2n1 (configuration not stated),Percent Effect,"30.3 µM, […]",9.548%
Cc1nc(CN2CCCC(CCc3c(F)cccc3F)C2)c[nH]1 (configuration not stated),Percent Effect,"30 µM, 30.03 µM",77.03%
Cc1nc(CN2CCCC(CCc3ccccc3C)C2)c[nH]1 (configuration not stated),Percent Effect,"30.3 µM, […]",-10.1%
Cc1nc(CN2CCCC(CCc3ccccc3F)C2)c[nH]1 (configuration not stated),Percent Effect,"30.3 µM, […]",-5.303%
Cc1nc(CN2CCCC(CCc3ccc(F)c(F)c3)C2)c[nH]1 (configuration not stated),Percent Effect,"30.3 µM, […]",50.38%
Cn1cc(CN2CCCC(CCc3ccc(F)c(F)c3)C2)cn1 (configuration not stated),Percent Effect,"30 µM, 30.03 µM",-1.052%
Cc1nc(CN2CCCC(CCc3ccc(F)cc3F)C2)c[nH]1 (configuration not stated),Percent Effect,"30 µM, 30.03 µM",47.76%
